# Laboratory results from PubChem BioAssay (NCATS).
# Records with an inconclusive call do not appear. Calls of active or inactive are those of the source. Calls follow the shape of the dose curve; as a rule, active = well fitted inhibition curve with a large enough effect; inconclusive = small, poorly fitted or top-dose-only effect; inactive = flat fitted curve, though single readings scatter.
# System: HACAT
# Experiment: qHTS assay to identify novel small-molecules to repurpose for Merkel cell carcinoma treatment (AID 1296009); also: nearly all actives have a fitted effect of over 60% in size
# Conditions: MCC and control cell lines, CellTiter-Glo viability, 72 h; at 44.8 µM (top of the series) unless noted
# Method in brief: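 After compound transfer in DMSO, plates were kept 72 hr at 37 degree celsius. Luminescent ATP signal from CellTiter-Glo served as viability measure, normalized against DMSO and no-cell controls.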
row,Structure (SMILES),outcome
1,Nc1nc2c(c(=O)[nH]1)N(C=O)[C@H](CNc1ccc(C(=O)N[C@@H](CCC(=O)O)C(=O)O)cc1)CN2,inactive
2,COC(=O)C=CC(=O)OC,inactive
3,CC(C)(C)[C@H](NC(=O)c1ccc(N)c(Cl)c1)C(=O)N1CCC[C@@H]1C(=O)N[C@H](C#N)CC(=O)O,inactive [at 4.96 µM]
4,CC[C@H]1OC(=O)[C@H](C)[C@@H](O[C@H]2C[C@@](C)(OC)[C@@H](O)[C@H](C)O2)[C@H](C)[C@@H](O[C@@H]2O[C@@H](C)C[C@H](N(C)C)[C@@H]2O)[C@](C)(O)C[C@@H](C)C(=O)[C@H](C)[C@@H](O)[C@]1(C)O,inactive
5,COc1cc(C[C@@H](CO)[C@H](CO)Cc2ccc(O)c(OC)c2)ccc1O,inactive
6,CN1C(C(=O)Nc2ccccn2)=C(O)c2sc(Cl)cc2S1(=O)=O,inactive
7,Oc1cc2c(cc1O)C1c3ccc(O)c(O)c3OCC1(O)C2 (stereo unspecified),inactive
8,CC(=O)O[C@]1(C(C)=O)CC[C@H]2[C@@H]3C=C(C)C4=CC(=O)CC[C@]4(C)[C@@H]3CC[C@@]21C,inactive; activator
9,C[C@@H](NCc1cc2ccccc2[nH]1)c1cccc2ccccc12,inactive
10,CC(=O)O[C@H]1C[C@@H]2CC[C@H]3[C@H]4C[C@H]([N+]5(C)CCCCC5)[C@@H](OC(C)=O)[C@@]4(C)CC[C@@H]3[C@@]2(C)C[C@H]1[N+]1(C)CCCCC1,inactive
11,C=CC[C@@H]1C=C(C)C[C@H](C)C[C@H](OC)[C@H]2O[C@@](O)(C(=O)C(=O)N3CCCC[C@H]3C(=O)O[C@H](C(C)=C[C@@H]3CC[C@H](O)[C@H](OC)C3)[C@@H](C)[C@@H](O)CC1=O)[C@@H](C)C[C@@H]2OC,inactive
